Assay results: the supplement of paper PMC7366291
Counter-ions that a name gives are not always drawn. ± gives the standard deviation of the averaged measurements.

These molecules were tested on Danio rerio Tg(wt1b:EGFP) embryo, pronephros (assay: glomerular width (mean of left and right), fold change vs DMSO control; higher = wider glomerulus). Settings: 25 µM; exposure: 24-48 hpf.
Method in brief: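 Dechorionated Tg(wt1b:EGFP) zebrafish embryos were exposed to 25 μM compound in 0.5% DMSO, HEPES-buffered E3 with 0.003% PTU, from 24 to 48 hpf at 28.5°C. Pronephroi were imaged dorsally in agarose-filled 96-well plates (470 nm, 10 z-slices). On maximum projections, 16 reference points were set manually in Fiji and a macro computed distances and angles. Values more than 2 SD from the feature mean were excluded. Each feature is a fold change relative to the mean of same-day DMSO controls.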
NS(=O)(=O)Cc1noc2ccccc12 [Zonisamide] gave a glomerular width of 1 ± 0.059.
Molecule CCN1CC(CCN2CCOCC2)C(c2ccccc2)(c2ccccc2)C1=O (stereo not given) [Doxapram hydrochloride] has a glomerular width of 0.981 ± 0.0026.
For CC(C)[N+](C)(CCOC(=O)C1c2ccccc2Oc2ccccc21)C(C)C [Propantheline bromide], the glomerular width was 0.966 ± 0.062.
In the case of Nc1nc2n[nH]nc2c(=O)[nH]1 [Azaguanine-8], the glomerular width is reported as 1 ± 0.058.
Work on CCOC(=O)c1ccc(OC(=O)CCCCCNC(=N)N)cc1 [Gabexate mesilate] yielded a glomerular width of 0.986 ± 0.011.
With CN(C)[C@@H]1C(O)=C(C(N)=O)C(=O)[C@@]2(O)C(O)=C3C(=O)c4c(O)cccc4[C@@](C)(O)[C@H]3[C@H](O)[C@@H]12 [Oxytetracycline dihydrate] the glomerular width was 0.955 ± 0.036.
CCC(C)(CN(C)C)OC(=O)c1ccccc1 (stereo not given) [Amyleine hydrochloride] gave a glomerular width of 1.04 ± 0.028.
Work on CCN1CCC[C@H]1CNC(=O)c1c(OC)ccc(Br)c1OC [Remoxipride Hydrochloride] yielded a glomerular width of 1.02 ± 0.08.
CN(C)c1cc(NC(=O)CNC(C)(C)C)c(O)c2c1C[C@H]1C[C@H]3[C@H](N(C)C)C(O)=C(C(N)=O)C(=O)[C@@]3(O)C(O)=C1C2=O [Tigecycline] was tested, and the glomerular width was 1.03 ± 0.045.
CC(C)N1CCN(c2ccc(OCC3COC(Cn4cncn4)(c4ccc(Cl)cc4Cl)O3)cc2)CC1 (stereo not given) [Terconazole] showed a glomerular width of 1.0642 ± 0.00066.
In the case of CCCCNc1cc(C(=O)O)cc(S(N)(=O)=O)c1Oc1ccccc1 [Bumetanide], the glomerular width is reported as 1.08 ± 0.023.
COC(=O)[C@H]1[C@H]2C[C@@H]3c4[nH]c5cc(OC)ccc5c4CCN3C[C@H]2C[C@@H](OC(=O)c2cc(OC)c(OC)c(OC)c2)[C@@H]1OC [Reserpine] was tested, and the glomerular width was 0.995 ± 0.061.
With CCCCOc1ccc(OCCCN2CCOCC2)cc1 [Pramoxine hydrochloride] the glomerular width was 0.951 ± 0.025.
For CC#C[C@]1(O)CC[C@H]2[C@@H]3CCC4=CC(=O)CCC4=C3[C@@H](c3ccc(N(C)C)cc3)C[C@@]21C [Mifepristone], the glomerular width was 1.15 ± 0.027.
In the case of CCCCCCNC(=O)n1cc(F)c(=O)[nH]c1=O [Carmofur], the glomerular width is reported as 0.552 ± 0.03.
C#C[C@]1(O)CC[C@H]2[C@@H]3CCC4=CC(=O)CC[C@@H]4[C@H]3CC[C@@]21C [Norethindrone] was tested, and the glomerular width was 0.934 ± 0.068.
With CCOC(=O)O[C@]1(C(=O)OCCl)CC[C@H]2[C@@H]3CCC4=CC(=O)C=C[C@]4(C)[C@H]3[C@@H](O)C[C@@]21C [Loteprednol etabonate] the glomerular width was 0.884 ± 0.029.
Work on NC(=O)c1cccnc1 [Nicotinamide] yielded a glomerular width of 1.022 ± 0.0032.
Nc1cc(C(Cl)=C(Cl)Cl)c(S(N)(=O)=O)cc1S(N)(=O)=O [Clorsulon] showed a glomerular width of 0.948 ± 0.062.
Molecule CCCCc1cc2ccccc2c(OCCN(C)C)n1 [Dimethisoquin hydrochloride] has a glomerular width of 0.942 ± 0.065.
Work on CN1CCN(c2c(F)cc3c(=O)c(C(=O)O)cn(CCF)c3c2F)CC1 [Fleroxacin] yielded a glomerular width of 0.977 ± 0.049.
For CCN(CC)CCOC(=O)C(Cc1cccc2ccccc12)CC1CCCO1 (stereo not given) [Nafronyl oxalate], the glomerular width was 0.945 ± 0.058.
For CCCC(C(=O)OCCN(CC)CC)(c1ccccc1)c1ccccc1 [Proadifen hydrochloride], the glomerular width was 1.09 ± 0.071.
O=C(O)CCC(=O)Nc1ccc(S(=O)(=O)Nc2nccs2)cc1 [Succinylsulfathiazole] was tested, and the glomerular width was 1.03 ± 0.012.
With NC[C@H]1CC[C@H](C(=O)O)CC1 [Tranexamic acid] the glomerular width was 0.9771 ± 0.0082.
NS(=O)(=O)c1cc(C2(O)NC(=O)c3ccccc32)ccc1Cl (stereo not given) [Chlorthalidone] showed a glomerular width of 1.04 ± 0.079.
Work on O=C1CC2(CCCC2)CC(=O)N1CCCCN1CCN(c2ncccn2)CC1 [Buspirone hydrochloride] yielded a glomerular width of 1.02 ± 0.022.
C[N+](C)(C)CCOC(N)=O [Carbachol] was tested, and the glomerular width was 1 ± 0.013.
With Nc1nc(=O)[nH]cc1F [Flucytosine] the glomerular width was 1.0052 ± 0.0006.
C=C(CC)C(=O)c1ccc(OCC(=O)O)c(Cl)c1Cl [Ethacrynic acid] showed a glomerular width of 1.02 ± 0.0053.
In the case of COc1ccc2c3c1O[C@H]1C[C@@H](O)C=C[C@@]31CCN(C)C2 [Galanthamine hydrobromide], the glomerular width is reported as 1.04 ± 0.0055.
CN1CCC(=C2c3ccccc3Sc3ccccc32)CC1 [Pimethixene maleate] gave a glomerular width of 1.01 ± 0.021.
O=C1C(O)=C([C@H]2CC[C@H](c3ccc(Cl)cc3)CC2)C(=O)c2ccccc21 [Atovaquone] showed a glomerular width of 0.992 ± 0.027.
In the case of CC(C)(C)NC[C@H](O)COc1cccc2c1CCCC2=O [(-) -Levobunolol hydrochloride], the glomerular width is reported as 1.07 ± 0.0039.
With COc1nc(C)nc(Cl)c1NC1=NCCN1 [Moxonidine] the glomerular width was 1.01 ± 0.011.
For C[N+]1(CCCCC[N+]2(C)CCCC2)CCCC1 [Pentolinium bitartrate], the glomerular width was 1.0393 ± 0.0007.
In the case of C#C[C@]1(O)CC[C@H]2[C@@H]3[C@H](C)CC4=C(CCC(=O)C4)[C@H]3CC[C@@]21C [Tibolone], the glomerular width is reported as 0.908 ± 0.019.
N[C@@H]1CONC1=O [D-cycloserine] was tested, and the glomerular width was 0.976 ± 0.075.
CN(C)c1nc(N(C)C)nc(N(C)C)n1 [Altretamine] gave a glomerular width of 0.923 ± 0.011.
For CN1CCN(C(c2ccccc2)c2ccc(Cl)cc2)CC1 (stereo not given) [Chlorcyclizine hydrochloride], the glomerular width was 0.995 ± 0.017.
